Our source for the inhibition values is ChEMBL document CHEMBL1961873, “Compounds: GSK PKIS; Assays: Nanosyn kinase panel” (2012).

Assay [1] concerns the target Protein kinase C gamma type (Homo sapiens) (UniProt P05129). As to conditions: at 1 µM.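 Note: each value is an averaged percent inhibition of the enzyme.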
The target of assay [2] is T1, Protein kinase C iota type (Homo sapiens) (UniProt P41743).
T1 sequence (whole entry): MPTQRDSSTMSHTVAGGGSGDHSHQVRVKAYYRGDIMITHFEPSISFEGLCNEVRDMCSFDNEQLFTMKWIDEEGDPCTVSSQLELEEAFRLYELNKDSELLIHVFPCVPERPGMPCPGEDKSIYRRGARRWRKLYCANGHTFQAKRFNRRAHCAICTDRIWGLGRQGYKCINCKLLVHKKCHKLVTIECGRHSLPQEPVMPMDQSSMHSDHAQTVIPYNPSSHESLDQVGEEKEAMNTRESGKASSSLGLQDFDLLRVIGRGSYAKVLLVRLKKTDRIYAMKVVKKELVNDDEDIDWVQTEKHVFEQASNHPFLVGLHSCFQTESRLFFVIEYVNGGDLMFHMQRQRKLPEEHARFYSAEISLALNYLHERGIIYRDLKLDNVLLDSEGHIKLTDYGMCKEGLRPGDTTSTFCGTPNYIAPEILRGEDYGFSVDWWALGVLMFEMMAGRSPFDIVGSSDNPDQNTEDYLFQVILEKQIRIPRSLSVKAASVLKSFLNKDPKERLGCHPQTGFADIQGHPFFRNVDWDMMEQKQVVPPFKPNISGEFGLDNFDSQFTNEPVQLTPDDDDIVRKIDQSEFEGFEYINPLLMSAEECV
To be noted: at 0.1 µM.

Assay [3] has as its target T1, Protein kinase C iota type (Homo sapiens). To be noted: at 1 µM.
Assay [4] has as its target Protein kinase C theta type (Homo sapiens) (UniProt Q04759). To be noted: at 0.1 µM.
Assay [5] has the same target. As to conditions: at 1 µM.
Assay [6] addresses Protein kinase C beta type (Homo sapiens) (UniProt P05771). To be noted: at 0.1 µM.
For assay [7] the target is unchanged. As to conditions: at 1 µM.
Assay [8] addresses T2, Serine/threonine-protein kinase D1 (Homo sapiens) (UniProt Q15139).
T2 sequence (whole entry): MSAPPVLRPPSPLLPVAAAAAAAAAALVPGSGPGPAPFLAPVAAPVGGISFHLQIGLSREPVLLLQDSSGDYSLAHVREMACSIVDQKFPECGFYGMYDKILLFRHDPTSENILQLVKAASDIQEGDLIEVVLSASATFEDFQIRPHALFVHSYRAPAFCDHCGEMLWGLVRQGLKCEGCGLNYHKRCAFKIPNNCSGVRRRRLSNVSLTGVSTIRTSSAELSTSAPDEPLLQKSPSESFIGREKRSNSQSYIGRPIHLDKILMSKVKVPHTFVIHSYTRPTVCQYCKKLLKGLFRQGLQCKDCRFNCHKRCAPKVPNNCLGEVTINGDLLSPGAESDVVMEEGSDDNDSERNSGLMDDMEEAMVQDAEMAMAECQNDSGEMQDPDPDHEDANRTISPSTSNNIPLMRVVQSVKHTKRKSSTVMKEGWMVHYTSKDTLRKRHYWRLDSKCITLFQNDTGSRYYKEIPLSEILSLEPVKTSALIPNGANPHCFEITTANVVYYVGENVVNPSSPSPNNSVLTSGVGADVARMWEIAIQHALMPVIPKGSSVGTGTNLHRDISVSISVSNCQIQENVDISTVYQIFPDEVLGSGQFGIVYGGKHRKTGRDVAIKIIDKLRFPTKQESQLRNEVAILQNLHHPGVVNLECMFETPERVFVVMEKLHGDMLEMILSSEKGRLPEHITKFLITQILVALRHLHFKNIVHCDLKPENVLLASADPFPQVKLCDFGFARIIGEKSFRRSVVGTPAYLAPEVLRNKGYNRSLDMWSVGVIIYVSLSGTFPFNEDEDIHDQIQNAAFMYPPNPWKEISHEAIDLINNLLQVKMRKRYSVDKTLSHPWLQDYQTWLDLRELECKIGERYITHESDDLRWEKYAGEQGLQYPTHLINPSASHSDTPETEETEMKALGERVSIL
As to conditions: at 0.1 µM.

Assay [9] concerns the target T2, Serine/threonine-protein kinase D1 (Homo sapiens). To be noted: at 1 µM.
Assay [10] concerns the target T3, Serine/threonine-protein kinase D2 (Homo sapiens) (UniProt Q9BZL6).
T3 sequence (whole entry): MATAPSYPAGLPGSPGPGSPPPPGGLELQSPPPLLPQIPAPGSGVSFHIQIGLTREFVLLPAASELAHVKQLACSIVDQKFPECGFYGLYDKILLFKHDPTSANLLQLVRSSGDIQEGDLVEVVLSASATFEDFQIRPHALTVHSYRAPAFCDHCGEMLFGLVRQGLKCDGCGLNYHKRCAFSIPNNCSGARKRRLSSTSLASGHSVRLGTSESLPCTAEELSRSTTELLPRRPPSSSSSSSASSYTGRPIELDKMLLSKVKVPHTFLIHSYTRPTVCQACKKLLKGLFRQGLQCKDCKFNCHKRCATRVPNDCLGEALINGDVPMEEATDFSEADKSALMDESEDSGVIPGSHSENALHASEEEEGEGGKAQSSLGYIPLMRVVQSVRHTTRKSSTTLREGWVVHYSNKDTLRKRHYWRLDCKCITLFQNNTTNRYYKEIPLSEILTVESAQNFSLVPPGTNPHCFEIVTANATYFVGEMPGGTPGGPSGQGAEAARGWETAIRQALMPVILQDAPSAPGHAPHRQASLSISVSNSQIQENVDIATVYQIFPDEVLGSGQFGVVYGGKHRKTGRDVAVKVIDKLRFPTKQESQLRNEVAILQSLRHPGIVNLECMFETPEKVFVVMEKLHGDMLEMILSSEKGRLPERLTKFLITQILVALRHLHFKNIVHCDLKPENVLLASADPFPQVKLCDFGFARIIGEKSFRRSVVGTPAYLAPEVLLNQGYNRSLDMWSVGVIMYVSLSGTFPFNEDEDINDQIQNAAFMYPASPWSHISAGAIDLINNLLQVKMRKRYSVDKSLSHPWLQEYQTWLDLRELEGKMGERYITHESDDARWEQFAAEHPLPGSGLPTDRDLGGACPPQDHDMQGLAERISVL
As to conditions: at 0.1 µM.

Assay [11] addresses T3, Serine/threonine-protein kinase D2 (Homo sapiens). As to conditions: at 1 µM.
In assay [12] the target is T4, Serine/threonine-protein kinase D3 (Homo sapiens) (UniProt O94806).
T4 sequence (whole entry): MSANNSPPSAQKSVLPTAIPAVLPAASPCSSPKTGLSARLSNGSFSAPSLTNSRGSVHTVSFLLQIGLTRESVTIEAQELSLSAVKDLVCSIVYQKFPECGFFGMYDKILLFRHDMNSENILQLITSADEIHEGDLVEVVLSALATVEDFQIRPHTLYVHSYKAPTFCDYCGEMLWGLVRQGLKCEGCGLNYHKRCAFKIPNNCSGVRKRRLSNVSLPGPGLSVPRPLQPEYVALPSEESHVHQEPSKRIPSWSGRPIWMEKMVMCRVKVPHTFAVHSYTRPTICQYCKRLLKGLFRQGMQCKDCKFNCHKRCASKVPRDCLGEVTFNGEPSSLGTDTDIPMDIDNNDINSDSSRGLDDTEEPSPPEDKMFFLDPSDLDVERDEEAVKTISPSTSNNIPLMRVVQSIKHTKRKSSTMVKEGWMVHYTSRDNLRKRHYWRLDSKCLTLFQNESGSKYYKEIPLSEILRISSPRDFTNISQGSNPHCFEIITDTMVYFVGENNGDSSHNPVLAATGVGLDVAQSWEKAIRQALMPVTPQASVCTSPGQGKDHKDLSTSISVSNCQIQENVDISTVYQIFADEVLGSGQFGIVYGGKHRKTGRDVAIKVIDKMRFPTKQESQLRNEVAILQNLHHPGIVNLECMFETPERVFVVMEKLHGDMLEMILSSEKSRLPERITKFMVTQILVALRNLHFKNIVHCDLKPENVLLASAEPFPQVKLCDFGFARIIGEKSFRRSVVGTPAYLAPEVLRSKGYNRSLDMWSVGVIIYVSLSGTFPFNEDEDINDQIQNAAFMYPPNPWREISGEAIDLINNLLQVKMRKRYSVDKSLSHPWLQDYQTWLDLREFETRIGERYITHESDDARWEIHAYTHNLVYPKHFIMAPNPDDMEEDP
To be noted: at 0.1 µM.

Assay [13] has as its target T4, Serine/threonine-protein kinase D3 (Homo sapiens). As to conditions: at 1 µM.
Assay [14] concerns the target T5, cGMP-dependent protein kinase 1 (Homo sapiens) (UniProt Q13976).
T5 sequence (whole entry): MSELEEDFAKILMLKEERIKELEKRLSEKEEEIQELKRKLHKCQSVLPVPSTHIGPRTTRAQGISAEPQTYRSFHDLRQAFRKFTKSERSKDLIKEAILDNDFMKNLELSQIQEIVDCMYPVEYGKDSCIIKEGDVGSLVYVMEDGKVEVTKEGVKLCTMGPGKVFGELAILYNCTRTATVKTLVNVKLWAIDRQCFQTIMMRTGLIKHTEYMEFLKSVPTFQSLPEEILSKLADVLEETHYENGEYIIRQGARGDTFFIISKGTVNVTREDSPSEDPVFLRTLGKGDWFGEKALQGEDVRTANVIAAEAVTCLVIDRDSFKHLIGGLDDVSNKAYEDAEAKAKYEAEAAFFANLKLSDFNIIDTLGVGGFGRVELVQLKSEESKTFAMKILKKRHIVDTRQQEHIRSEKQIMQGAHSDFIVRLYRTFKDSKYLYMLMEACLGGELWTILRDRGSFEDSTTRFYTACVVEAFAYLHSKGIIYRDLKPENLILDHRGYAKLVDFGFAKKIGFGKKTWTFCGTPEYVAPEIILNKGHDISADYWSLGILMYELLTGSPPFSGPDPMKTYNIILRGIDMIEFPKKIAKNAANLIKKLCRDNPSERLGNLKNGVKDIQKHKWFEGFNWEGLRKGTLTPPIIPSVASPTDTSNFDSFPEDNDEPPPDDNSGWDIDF
To be noted: at 0.1 µM.

Assay [15] has as its target T5, cGMP-dependent protein kinase 1 (Homo sapiens). To be noted: at 1 µM.
Assay [16] concerns the target T6, cGMP-dependent protein kinase 2 (Homo sapiens) (UniProt Q13237).
T6 sequence (whole entry): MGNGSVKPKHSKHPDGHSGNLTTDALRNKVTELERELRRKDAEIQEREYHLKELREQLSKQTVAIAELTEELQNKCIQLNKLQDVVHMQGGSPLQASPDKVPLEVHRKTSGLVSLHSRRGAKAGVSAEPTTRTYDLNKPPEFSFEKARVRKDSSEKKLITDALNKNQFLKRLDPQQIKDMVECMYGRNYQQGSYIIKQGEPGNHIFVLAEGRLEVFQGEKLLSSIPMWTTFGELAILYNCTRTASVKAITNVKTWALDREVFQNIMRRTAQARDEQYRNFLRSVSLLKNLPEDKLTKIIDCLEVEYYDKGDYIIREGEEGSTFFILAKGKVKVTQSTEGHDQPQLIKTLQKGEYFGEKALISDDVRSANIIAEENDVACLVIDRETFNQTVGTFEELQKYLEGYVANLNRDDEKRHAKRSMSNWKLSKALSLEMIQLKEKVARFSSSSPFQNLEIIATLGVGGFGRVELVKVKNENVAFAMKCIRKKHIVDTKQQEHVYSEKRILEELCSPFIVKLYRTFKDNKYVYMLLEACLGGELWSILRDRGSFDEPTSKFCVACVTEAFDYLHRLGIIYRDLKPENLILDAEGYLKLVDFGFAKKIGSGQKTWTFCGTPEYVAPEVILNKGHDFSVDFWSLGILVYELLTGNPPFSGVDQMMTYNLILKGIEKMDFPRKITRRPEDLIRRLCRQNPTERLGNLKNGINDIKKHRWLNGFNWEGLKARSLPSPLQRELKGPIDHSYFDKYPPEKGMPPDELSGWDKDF
As to conditions: at 0.1 µM.

Assay [17] addresses T6, cGMP-dependent protein kinase 2 (Homo sapiens). To be noted: at 1 µM.
Assay [18] deals with T7, cAMP-dependent protein kinase catalytic subunit PRKX (Homo sapiens) (UniProt P51817).
T7 sequence (whole entry): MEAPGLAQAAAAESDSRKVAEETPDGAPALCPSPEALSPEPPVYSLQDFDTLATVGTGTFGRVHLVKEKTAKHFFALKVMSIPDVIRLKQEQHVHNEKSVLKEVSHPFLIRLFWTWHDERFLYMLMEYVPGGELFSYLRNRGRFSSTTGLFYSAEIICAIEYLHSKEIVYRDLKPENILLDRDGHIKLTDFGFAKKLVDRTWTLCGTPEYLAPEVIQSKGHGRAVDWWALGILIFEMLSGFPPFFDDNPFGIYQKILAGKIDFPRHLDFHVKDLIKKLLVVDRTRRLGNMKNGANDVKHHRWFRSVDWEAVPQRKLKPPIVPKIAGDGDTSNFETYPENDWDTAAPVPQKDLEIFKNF
As to conditions: at 0.1 µM.

The target of assay [19] is T7, cAMP-dependent protein kinase catalytic subunit PRKX (Homo sapiens). To be noted: at 1 µM.
The target in assay [20] is Rho-associated protein kinase 1 (Homo sapiens) (UniProt Q13464). As to conditions: at 0.1 µM.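 Note: values are mean percent inhibition of ROCK1.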
Sequence of Rho-associated protein kinase 1 (Homo sapiens) (Q13464 2-1354 limits assumed): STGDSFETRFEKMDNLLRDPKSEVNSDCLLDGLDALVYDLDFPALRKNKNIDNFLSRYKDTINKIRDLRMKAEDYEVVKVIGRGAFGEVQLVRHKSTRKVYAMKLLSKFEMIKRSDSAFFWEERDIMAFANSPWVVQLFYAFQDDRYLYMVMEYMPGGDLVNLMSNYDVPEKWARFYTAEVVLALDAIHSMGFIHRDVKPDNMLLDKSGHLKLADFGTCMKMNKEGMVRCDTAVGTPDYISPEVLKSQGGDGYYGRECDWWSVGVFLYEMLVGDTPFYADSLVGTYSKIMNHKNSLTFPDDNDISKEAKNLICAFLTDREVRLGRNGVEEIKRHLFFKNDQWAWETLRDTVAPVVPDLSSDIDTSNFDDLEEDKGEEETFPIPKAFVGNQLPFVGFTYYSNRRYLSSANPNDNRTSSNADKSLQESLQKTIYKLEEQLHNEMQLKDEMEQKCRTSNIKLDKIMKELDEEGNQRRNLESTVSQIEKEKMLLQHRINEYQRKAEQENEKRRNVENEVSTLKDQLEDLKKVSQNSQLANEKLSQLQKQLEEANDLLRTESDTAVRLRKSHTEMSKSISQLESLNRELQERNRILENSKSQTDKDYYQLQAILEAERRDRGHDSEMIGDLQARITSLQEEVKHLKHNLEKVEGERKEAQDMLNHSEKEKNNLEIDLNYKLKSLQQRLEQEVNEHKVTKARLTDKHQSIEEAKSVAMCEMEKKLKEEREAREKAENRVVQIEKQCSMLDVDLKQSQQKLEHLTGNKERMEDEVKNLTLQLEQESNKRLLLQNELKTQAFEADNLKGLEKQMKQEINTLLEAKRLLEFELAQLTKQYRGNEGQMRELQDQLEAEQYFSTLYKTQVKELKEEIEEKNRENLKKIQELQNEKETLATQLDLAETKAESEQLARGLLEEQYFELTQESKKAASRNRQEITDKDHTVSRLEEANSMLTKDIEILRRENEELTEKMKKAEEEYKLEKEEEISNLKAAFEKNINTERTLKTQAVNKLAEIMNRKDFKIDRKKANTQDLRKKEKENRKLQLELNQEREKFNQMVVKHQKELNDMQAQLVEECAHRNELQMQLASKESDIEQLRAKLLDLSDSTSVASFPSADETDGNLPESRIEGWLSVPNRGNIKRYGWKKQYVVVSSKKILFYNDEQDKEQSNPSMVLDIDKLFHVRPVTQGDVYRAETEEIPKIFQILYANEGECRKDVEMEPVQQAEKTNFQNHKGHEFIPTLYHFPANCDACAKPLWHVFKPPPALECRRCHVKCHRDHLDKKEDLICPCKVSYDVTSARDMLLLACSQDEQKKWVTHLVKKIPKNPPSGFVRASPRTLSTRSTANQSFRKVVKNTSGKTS

Sequence of Protein kinase C beta type (Homo sapiens) (P05771 2-671 limits assumed): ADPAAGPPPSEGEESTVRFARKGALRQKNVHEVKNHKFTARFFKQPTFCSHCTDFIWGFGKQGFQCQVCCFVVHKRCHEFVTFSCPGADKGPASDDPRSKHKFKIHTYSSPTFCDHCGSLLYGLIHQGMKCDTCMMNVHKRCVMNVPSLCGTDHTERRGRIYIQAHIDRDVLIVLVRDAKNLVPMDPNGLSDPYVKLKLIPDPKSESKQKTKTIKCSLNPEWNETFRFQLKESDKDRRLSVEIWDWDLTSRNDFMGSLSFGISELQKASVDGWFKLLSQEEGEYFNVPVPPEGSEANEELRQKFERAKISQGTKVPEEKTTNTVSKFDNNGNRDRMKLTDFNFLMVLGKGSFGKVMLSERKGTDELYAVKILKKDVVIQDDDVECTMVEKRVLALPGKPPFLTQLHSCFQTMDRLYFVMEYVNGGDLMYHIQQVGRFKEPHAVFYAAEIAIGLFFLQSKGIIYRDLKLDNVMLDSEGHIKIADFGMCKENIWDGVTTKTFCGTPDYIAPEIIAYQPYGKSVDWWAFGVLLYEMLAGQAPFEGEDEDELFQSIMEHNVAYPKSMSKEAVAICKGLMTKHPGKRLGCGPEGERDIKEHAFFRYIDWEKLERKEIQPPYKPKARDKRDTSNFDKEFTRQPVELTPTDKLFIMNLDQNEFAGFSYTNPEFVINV
Sequence of Protein kinase C theta type (Homo sapiens) (Q04759 whole entry, looked up): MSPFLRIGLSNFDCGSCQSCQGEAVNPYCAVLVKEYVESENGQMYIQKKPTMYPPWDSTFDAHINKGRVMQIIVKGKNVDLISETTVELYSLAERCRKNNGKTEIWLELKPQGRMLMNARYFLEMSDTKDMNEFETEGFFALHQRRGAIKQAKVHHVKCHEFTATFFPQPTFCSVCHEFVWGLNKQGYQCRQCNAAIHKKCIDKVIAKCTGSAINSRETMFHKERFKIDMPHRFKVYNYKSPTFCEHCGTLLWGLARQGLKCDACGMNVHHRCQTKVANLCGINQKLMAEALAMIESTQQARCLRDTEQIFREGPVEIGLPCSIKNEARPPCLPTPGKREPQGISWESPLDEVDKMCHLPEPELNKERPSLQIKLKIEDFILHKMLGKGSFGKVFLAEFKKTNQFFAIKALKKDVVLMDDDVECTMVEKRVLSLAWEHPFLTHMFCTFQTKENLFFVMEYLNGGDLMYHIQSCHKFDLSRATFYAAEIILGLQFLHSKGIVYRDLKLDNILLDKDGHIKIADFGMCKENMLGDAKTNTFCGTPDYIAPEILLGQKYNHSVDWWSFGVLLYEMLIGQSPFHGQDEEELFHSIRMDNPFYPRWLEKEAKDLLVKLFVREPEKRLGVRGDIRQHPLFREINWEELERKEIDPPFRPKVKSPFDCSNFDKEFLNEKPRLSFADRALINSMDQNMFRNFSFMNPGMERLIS

In general, inhibition refers to the change of the read-out against control, counted positive when it falls. Higher therefore signals a strong effect. `CCc1ccc(Oc2nccc(-c3c(-c4ccc(F)cc4)ncn3C3CCNCC3)n2)cc1`: the inhibition in assay [1] came out at 10.9%; in assay [2], 0.16%; in [3], 1.79%; in assay [4] it was 4%; in [5], 8.13%; in assay [6], 2.37%. For the same compound, the inhibition in assay [7] is 9.56%; in assay [8], 3.88%; in assay [9], 13%; in [10], 4.63%; in [11], 13.7%; in assay [12] it was 4.01%. In addition, the inhibition in assay [13] is 9.71%; in assay [14] it was 4.32%; in assay [15], 10.4%; in [16], 5.03%; in assay [17], 8.46%; in assay [18], 3.21%. Also, the inhibition in assay [19] turned out to be 3.97%; in assay [20], 1.24%.
Consider `Fc1ccc(-c2ncn(C3CCNCC3)c2-c2ccnc(Oc3ccc(F)c(F)c3)n2)cc1`, for which the inhibition was found to be 4.25% in assay [1]; 1.82% in [2]; 1.79% in assay [3]; 2.61% in [4]; 2.43% in assay [5]; 0.97% in assay [6]. Moreover, the inhibition in assay [7] stood at 3.85%; in assay [8] it was 2%; in assay [9], 7.05%; in [10], 1.25%; in assay [11] it was 3.98%; in [12], 1.09%. The inhibition in [13] stood at 5.58%; in assay [14], 2.42%; in [15] it was 0.89%; in [16], 0.9%; in assay [17], 4.44%; in assay [18] it was 1.98%. Also, the results for the inhibition in assay [19] and in [20] were 2.55% and 1.38%, respectively.
